Data from publication PMC7819943, “Rice protein-binding microarrays: a tool to detect cis-acting elements near promoter regions in rice”.
In all, about 68,000 sequences were measured (“fluorescence intensity (a.u.)”: median about 9,100, highest 2% from about 16,000 on). For the sample, the highest values were picked, then their nearest neighbours and some sequences at random.

The sequences below were run against OsWRKY34 (Oryza sativa, UniProt Q0JBA9 1-250) (assay: protein-binding microarray (RPBM); PBS, 2% BSA, 51.3 ng/ul salmon testes DNA, 50 uM zinc acetate, 200 nM TF, 25 C, 1 h; high values mean tight binding). Details: protein: recombinant; tags: N-terminal polyhistidine and DsRed monomer fusion (pET32a); label: CyDye5-dUTP incorporated in the synthesized complementary strand; 3' TTTTT single-stranded linker to array surface; dsDNA, one strand shown.
Chain of OsWRKY34 (Q0JBA9 entry or part of it): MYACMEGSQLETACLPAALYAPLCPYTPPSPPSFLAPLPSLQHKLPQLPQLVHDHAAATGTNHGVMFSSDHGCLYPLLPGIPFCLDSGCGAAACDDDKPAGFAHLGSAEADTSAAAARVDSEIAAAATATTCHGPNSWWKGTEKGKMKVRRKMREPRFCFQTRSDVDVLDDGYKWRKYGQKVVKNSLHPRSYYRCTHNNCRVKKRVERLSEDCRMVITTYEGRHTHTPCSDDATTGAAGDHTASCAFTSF
Outline: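 The binding signal for each feature is its fluorescence intensity in arbitrary units. An Axon 4000B scanner was used to read a custom Agilent array that had been made double-stranded with Cy5-dUTP primer extension, blocked with 2% BSA, incubated at 25 °C for 1 h with 200 nM protein in PBS, 2% BSA, salmon testes DNA and 50 µM zinc acetate, and washed. The protein was an N-terminal polyhistidine–DsRed transcription factor fusion from E. coli BL21-CodonPlus, purified on Ni–NTA.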
For “ACTTTTACATAGAATTTTTTTTTGAACACACCGTTTAGCACGGAGTCACCTAGTGCAG”, the binding signal was 8510 fluorescence intensity (a.u.). In the case of “AACGATTTGCATGTCATACAGATACATCACATTTCTTTCTCGGAGTCACCTAGTGCAG”, the binding signal is reported as 8520 fluorescence intensity (a.u.). In the case of “TTCAATGACAATGTTGACTTTTTGACAAACGTTTAACCTTCGGAGTCACCTAGTGCAG”, the binding signal is reported as 10200 fluorescence intensity (a.u.). “AGGCTCTATTGGTTTCTCCTCTGTACATACAGTAGTAGTCCGGAGTCACCTAGTGCAG” was tested, and the binding signal was 8640 fluorescence intensity (a.u.). “ACTCCACTTAGGCTGCATTCGTTCTAGATACATTGAGTTACGGAGTCACCTAGTGCAG” was tested, and the binding signal was 9970 fluorescence intensity (a.u.). With “TCGTGCGTGCGTGTTTAATTGTCAACCCATACACAACTTGCGGAGTCACCTAGTGCAG” the binding signal was 8510 fluorescence intensity (a.u.). With “CCACCTGCCAGCCTGTACCCACCCCTCCCTACTGTTATACCGGAGTCACCTAGTGCAG” the binding signal was 8640 fluorescence intensity (a.u.). “CCTCACGCAATTCCACAACTGCTGCTCCCACCCTCATCAGCGGAGTCACCTAGTGCAG” was tested, and the binding signal was 9580 fluorescence intensity (a.u.). In the case of “TGCCCGACTTGGCTTTCTCCTCCTCTCTCCTCCCGCAACCCGGAGTCACCTAGTGCAG”, the binding signal is reported as 8600 fluorescence intensity (a.u.). For “CTCTAACAGTCTGCTATTATATCTGCTCTCATGCGTCATCCGGAGTCACCTAGTGCAG”, the binding signal was 11100 fluorescence intensity (a.u.). For “GCGTTACATACATCCTTATTATGTTGTTCATGTTTATAAACGGAGTCACCTAGTGCAG”, the binding signal was 8240 fluorescence intensity (a.u.). “TTATACTTTCTCTTTTTTTCACGTGTATATTTTCTAAACCCGGAGTCACCTAGTGCAG” was tested, and the binding signal was 9610 fluorescence intensity (a.u.). With “TTTTTACATCTTAGCCCCTTGCCGCTTTTGCGAATTTTGCCGGAGTCACCTAGTGCAG” the binding signal was 9810 fluorescence intensity (a.u.). With “CCATGTATCACACTCCGTTCATATATTCCTGGGCTGTATTCGGAGTCACCTAGTGCAG” the binding signal was 8450 fluorescence intensity (a.u.). In the case of “TGGAGGTGGTGGTGGGAGGAAGGGGAGGAGGAGGCGCGGCCGGAGTCACCTAGTGCAG”, the binding signal is reported as 15100 fluorescence intensity (a.u.). With “ATATGCTGTCTTTTACTTGACTTGTAGTGCAACCTTCCACCGGAGTCACCTAGTGCAG” the binding signal was 12100 fluorescence intensity (a.u.). For “CCTTCTCGGGCTTTGTTGTACGTATGCGTCTCGTGTTGGGCGGAGTCACCTAGTGCAG”, the binding signal was 8780 fluorescence intensity (a.u.). In the case of “GTTCCAAAATTTTTCTTTAAACTTCCAACATTTTCATCACCGGAGTCACCTAGTGCAG”, the binding signal is reported as 9190 fluorescence intensity (a.u.). With “GTGTTGGTGGCTCTGGCTGCGTCGACGTGCGCAGGGCGTTCGGAGTCACCTAGTGCAG” the binding signal was 8050 fluorescence intensity (a.u.). In the case of “ATGGCGTTTGGGTTTGGCTCGGGTTGATCTGGATAAGGGACGGAGTCACCTAGTGCAG”, the binding signal is reported as 9020 fluorescence intensity (a.u.). “GCCTGCCTGTCTGCCTCCGCGTCTTTTCTGCTGCCCACATCGGAGTCACCTAGTGCAG” was tested, and the binding signal was 19500 fluorescence intensity (a.u.). With “CATCCAAATAGGTTCTTTTAGTTCAATTTTGGGGCAGTTTCGGAGTCACCTAGTGCAG” the binding signal was 9920 fluorescence intensity (a.u.). “GGGCGAGGAGCAGCGGCGGGCGGGCGGATGAGGGGCGGCGCGGAGTCACCTAGTGCAG” was tested, and the binding signal was 11400 fluorescence intensity (a.u.). “TTAAAAAAAGTTGGGTAATTGTGGGGTTTGTTTTTTCTCCCGGAGTCACCTAGTGCAG” was tested, and the binding signal was 9490 fluorescence intensity (a.u.). “CGGAACCGCTCCTCGAGAAGCTCTCGAATTCCTCGTCGTCCGGAGTCACCTAGTGCAG” was tested, and the binding signal was 9310 fluorescence intensity (a.u.). For “CAATCACATCCGCGCGCATTTGGCCTGCGCCTTCAAATTTCGGAGTCACCTAGTGCAG”, the binding signal was 12700 fluorescence intensity (a.u.). With “CGGGCGGGTCAAGGTCTCCTCCTCTCTCGTCGGCGACCTCCGGAGTCACCTAGTGCAG” the binding signal was 10900 fluorescence intensity (a.u.). In the case of “GTTGCAGGGTGGGGATTGTTAAATTTATTGTTTGGCTGGACGGAGTCACCTAGTGCAG”, the binding signal is reported as 16600 fluorescence intensity (a.u.). For “TTGGGGTTCGTGGGGTCGAGAGGAAGGTGCGTGATCATACCGGAGTCACCTAGTGCAG”, the binding signal was 11500 fluorescence intensity (a.u.). For “TCTCCAGCTTTTTTCTGTTCCTCTGGTCTTGATTCTTGAACGGAGTCACCTAGTGCAG”, the binding signal was 18200 fluorescence intensity (a.u.). With “TCTTCCCGCCTTTTTTTTCTTTGTTATTTTTCTTTTTTTTCGGAGTCACCTAGTGCAG” the binding signal was 18000 fluorescence intensity (a.u.). In the case of “GGTTTTTTTTGGATTTATTGCTTTGTCACGTCTGGATCGTCGGAGTCACCTAGTGCAG”, the binding signal is reported as 20500 fluorescence intensity (a.u.). “AATGTTTGACGCCGTTGACTTTTTTAAACATGTTTGACCACGGAGTCACCTAGTGCAG” was tested, and the binding signal was 42500 fluorescence intensity (a.u.). In the case of “TCCGTAAATCCAACATGGCACTATTACCGCCGGCTTAAATCGGAGTCACCTAGTGCAG”, the binding signal is reported as 56000 fluorescence intensity (a.u.). With “GAGGCCGGGGTCGGGGCGAGCGAGGCGAGAGGGGAGGAGGCGGAGTCACCTAGTGCAG” the binding signal was 8910 fluorescence intensity (a.u.). With “ACGGGGACAGGGAGAGGAGCGGGGATTTTGTGGCGGGAGACGGAGTCACCTAGTGCAG” the binding signal was 9460 fluorescence intensity (a.u.). “TACGGGTTAGGGTTTGGGGTTGGGGTCAAGGTAGGAGGGGCGGAGTCACCTAGTGCAG” was tested, and the binding signal was 22500 fluorescence intensity (a.u.). In the case of “CAGCCGCCCTACGTCAGCCAAGTCCAACGACAACGCCCAACGGAGTCACCTAGTGCAG”, the binding signal is reported as 8200 fluorescence intensity (a.u.). “CACGCACCCTCTTTCCCGTGCTTCGTGTGCCCTTCGATCGCGGAGTCACCTAGTGCAG” was tested, and the binding signal was 9430 fluorescence intensity (a.u.). With “ATACTTCATCCGTTTCTAAATATTTGATGCCGTTGACTTTCGGAGTCACCTAGTGCAG” the binding signal was 17600 fluorescence intensity (a.u.). For “GGAGGGTGCGACAGCCCAATGTATCACTTGCGTTTGTATCCGGAGTCACCTAGTGCAG”, the binding signal was 8230 fluorescence intensity (a.u.). For “TTAACTCGACAGTTTGTGTGTGATTTCAGTACTACCACGACGGAGTCACCTAGTGCAG”, the binding signal was 10400 fluorescence intensity (a.u.). For “TCTTAAGCGTGTTCATGGGTCTTGTTATGCTCAAGTCAAACGGAGTCACCTAGTGCAG”, the binding signal was 8950 fluorescence intensity (a.u.). With “CGTGGTAATTTTTATTGGTAAGTGGTGGTGAAGTGGGTGACGGAGTCACCTAGTGCAG” the binding signal was 8300 fluorescence intensity (a.u.). In the case of “TAACTTAACGTGATTTTCCTGTATGGACCTTAATTATGTTCGGAGTCACCTAGTGCAG”, the binding signal is reported as 8580 fluorescence intensity (a.u.). In the case of “GTTTTGACTTTTTTTTCTAATAAAATTTCTTTTATGTTTGCGGAGTCACCTAGTGCAG”, the binding signal is reported as 18600 fluorescence intensity (a.u.).
